According to publication PMC4552634, “A New Set of Chemical Starting Points with Plasmodium falciparum Transmission-Blocking Potential for Antimalarial Drug Discovery” (PLoS ONE, 2015):
Where two headings read alike, the source gives them in different places. Among all 13,000 compounds or so, about 3,200 (25%) showed an effect of 50% or more. Some of the results follow.

System: P. falciparum stage V gametocytes
Parameters: BacTiter-Glo ATP luminescence viability of purified stage V gametocytes in 384-well plates, per cent inhibition versus DMSO
Settings: 48 h, 5 µM, inhibitor

Compound | % Inhibition | % Inhibition (% Inhibition)
Cc1cc(C)c(NC(=O)NC2CCN(CCCCCNC(=O)/C=C/c3ccc(Cl)c(Cl)c3)CC2)c(C)c1 [TCMDC-135717] | -32.07% | –
COc1cc(CNC(=S)NN=C(C)c2ccccn2)cc(OC)c1OC [TCMDC-137900] | 55.54% | –
NC1=NC(c2ccccc2)N(c2ccccc2)C(N)=N1 (centres unmarked) [TCMDC-123669] | -71.64% | –
CC(=O)c1sc(NC(=O)Nc2ccc(C)cc2C)nc1C [TCMDC-124895] | -9.928% | –
CN=C(N)c1ccc(NC(=O)c2ccc(C(=O)Nc3ccc(C(N)=NC)cc3)cc2)cc1 [TCMDC-137214] | -8.132% | –
Cc1ccc(-c2nnc(Nc3ccc(C(=O)N4CCCCC4)cc3)c3ccccc23)cc1S(=O)(=O)NCC1CCCO1 (stereo not drawn) [TCMDC-125618] | 37.21% | –
Oc1ccc(OCc2ccccn2)cc1 [TCMDC-125881] | 0.9057% | –
COc1cc(C2C(Oc3ccccc3)C(=O)N2Cc2ccc(F)cc2)cc(OC)c1OC (centres unmarked) [TCMDC-125396] | 72.32% | –
CC(C)CNCc1ccc(-c2ccccc2CN(C(=O)NCCc2ccccc2)C2CCN(Cc3ccccc3)CC2)cc1 [TCMDC-140609] | 78.77% | –
CCc1c(CCNCCCCCCNCCc2ccccc2)ccc(OC)c1OC [TCMDC-132063] | 92.32% | –
CCC(C)(C)c1ccc2nc(N)nc(N)c2c1C [TCMDC-137829] | -16.15% | –
CCCCN(CCCC)CCCN(CCCN(CCCC)CCCC)c1cc(C)nc(Nc2ccc(Cl)cc2)n1 [TCMDC-137487] | 97.2% | –
O=C(Nc1ccc(C(=O)N2CCN(CCN3CCN(c4cccc(C(F)(F)F)c4)CC3)CC2)cc1)c1cc(Cl)cc(Cl)c1 [TCMDC-138146] | -60.88% | –
Cc1ccc(S(=O)(=O)N2CCCN(C(=O)c3cc(-c4ccccc4)n[nH]3)CC2)cc1 [TCMDC-125243] | 32.96% | –
COc1ccc(F)cc1-c1ccc(C(=O)N2CCCN(c3ccc(C#N)cn3)CC2)cc1 [TCMDC-133385] | 2.781% | –
CCN(CC)C(=O)C(=O)c1c[nH]c2ccc(Cl)cc12 [TCMDC-131976] | 21.68% | –
COc1ccc(-c2nc(NC(=O)Cc3ccc4c(c3)OCCO4)sc2C)cc1 [TCMDC-124374] | 41.12% | –
Cc1ccc(CNC(=O)[C@H](CC(C)C)Nc2cc(C)nc(Nc3ccccc3)n2)cc1 [TCMDC-134740] | 5.216% | –
Oc1ccc(Cc2ccccc2)cc1CNC1CCCCC1 [TCMDC-137598] | 6.281% | –
CC(C)(C)c1ccccc1SC1=C(O)CC2(CCNCC2)OC1=O [TCMDC-140973] | 16.85% | –
Cc1[nH]c(C)c(-c2csc3ccccc23)c(=O)c1Cl [TCMDC-136017] | 42.39% | –
Cc1nnsc1C(=O)Nc1cccc(-c2ccc(-c3nc4cccc(C)c4[nH]3)s2)c1 [TCMDC-137091] | 82.4% | –
CC(=O)Nc1ccc(CN2CCC(NC(=O)c3ccc(-c4cccc(Cl)c4)s3)CC2)cc1 [TCMDC-134334] | 14.56% | –

Compound | % Inhibition | % Inhibition (% Inhibition)
CC(C)(C)OC(=O)N1CCC(C2CCN(C(=O)OC(C)(C)C)CC2)CC1 [TCMDC-132002] | 7.482% | –
CN(C)CCC(O)(c1ccc(Br)cc1)c1cccnc1 (stereo not drawn) [TCMDC-131412] | -6.865% | –
O=c1cc(NCCCNC(c2ccccc2)c2ccc(Cl)c(Cl)c2)[nH]c2ccccc12 (centres unmarked) [TCMDC-139318] | 54.86% | –
CS(=O)(=O)Cc1ccc(Nc2nccc(N3CCCc4cc(NC(=O)Nc5cccc(C(F)(F)F)c5)ccc43)n2)cc1 [TCMDC-134309] | 69.84% | –
Cc1ccc(NC(=O)c2ccc3ncccc3c2)cc1OC1CCN(Cc2ccsc2)CC1 [TCMDC-134270] | 12.12% | –
COc1ccc(NC(=O)c2ccc(Br)c(C)c2)cc1N1CCN(CCCCc2ccccc2)CC1 [TCMDC-139035] | -7.283% | –
CCn1c(-c2nonc2N)nc2c(-c3cccc(NC(=O)Nc4cccc(C#N)c4)c3)ncc(OCCCN)c21 [TCMDC-136195] | 98.06% | –
CCN(c1ccc(F)cc1)S(=O)(=O)c1cc(Br)cc2c1N(C(=O)C1CC1)CC2 [TCMDC-123802] | -9.966% | –
O=C(Nc1ccc(-c2nc3ccccc3[nH]2)cc1)c1ccc(-c2cccc([N+](=O)[O-])c2)o1 [TCMDC-125805] | -5.454% | –
CC(C)C1C(O)=C(c2ccc3ccccc3c2)C(=O)N1Cc1cccc(F)c1 (centres unmarked) [TCMDC-141811] | 28.08% | –
N#Cc1ccc2c(c1)CN(CC[C@H]1CC[C@H](NC(=O)/C=C/c3c[nH]c4ccccc34)CC1)CC2 [TCMDC-139191] | – | -21.51%
CC(C)CCNc1nc(NCCc2ccccc2)c2cc(O)ccc2n1 [TCMDC-138405] | 95.11% | –
CN1C(=CC(=O)NC(=O)c2ccccc2)C(C)(C)c2ccccc21 [TCMDC-136649] | 14.63% | –
N#Cc1cccc(NC(=O)c2ccc(S(=O)(=O)NCC3CCCN3CC3CCCCC3)cc2)c1 (stereo not drawn) [TCMDC-133796] | -13.1% | –
Cc1cc(N)nc2cc(CNCCc3ccccc3Br)ccc12 [TCMDC-138095] | 22.25% | –
O=C(Nc1cccc(CN2CCCN(Cc3cccc(Cl)c3)CC2)c1)c1ccc(Cl)c(Cl)c1 [TCMDC-141822] | 77.55% | –
O=C(NC1CCCCN(Cc2ccccc2O)C1)c1cccc(C(F)(F)F)c1 (stereo not drawn) [TCMDC-141743] | 0.3319% | –
CN1CCC(N2CCN(Cc3ccc(-c4cccc(-c5nc6ccc(F)cc6[nH]5)c4)cc3)CC2)CC1 [TCMDC-133843] | 52.56% | –
CC(NC(C)c1cccc(Cl)c1)C(=O)Nc1cc(C(F)(F)F)ccc1N1CCOCC1 (stereo not drawn) [TCMDC-125061] | -33.15% | –
COc1ccc2ncc(F)c(CCN3CC[C@@H](CNCc4cc(C)c5c(c4)OCCO5)C3)c2n1 [TCMDC-136077] | 34.91% | –
O=C(/C=C/c1ccc(Cl)c(Cl)c1)NC1CCC(CN2CCC(Cc3cc4ccccc4[nH]3)CC2)CC1 (centres unmarked) [TCMDC-140232] | -17.26% | –
CC(C)Nc1nc(NCCc2cnc[nH]2)nc(NCc2cccc3ccccc23)n1 [TCMDC-139736] | 1.941% | –
Cc1cc2c(NC(=O)NC3CCN(Cc4ccc(Cl)c(Cl)c4)CC3)cccc2cn1 [TCMDC-141771] | 11.02% | –

Compound | % Inhibition | % Inhibition (% Inhibition)
COc1ccc2nccc(N3CCC(NCCNS(=O)(=O)c4ccc5c(c4)NC(=O)CS5)C3)c2n1 (stereo not drawn) [TCMDC-134527] | -17.46% | –
Oc1c(CN2CCCC(C(F)(F)F)C2)cc(Cl)c2ccccc12 (centres unmarked) [TCMDC-124857] | 96.48% | –
O=C(NC(Cc1ccccc1)C(=O)O)c1cc(=O)c2ccccc2o1 (stereo not drawn) [TCMDC-131318] | 3.006% | –
NC(N)=NCCCN(Cc1ccccc1)c1ccccc1 [TCMDC-131836] | 40.87% | –
COc1ccc(C2CCN(CCCCNC(=O)c3ccc(NC(=O)c4ccc(Cl)cc4)cc3)CC2)c(OC)c1 [TCMDC-138254] | 47.57% | –
O=C(N[C@H]1CCN(Cc2ccc(OCCN3CCCC3)c(Cl)c2)C1)c1ccc(Cl)c(Cl)c1 [TCMDC-140273] | 27.77% | –
Cl.Oc1ccc(C2CNCCc3c2cc(O)c(OCc2ccccc2)c3Cl)cc1 (centres unmarked) [TCMDC-141979] | 17.32% | –
CC(=O)NCC(=O)NC1=NC(C)(C)N(OCc2ccc3ccccc3c2)C(N)=N1 [TCMDC-131579] | 9.815% | –
O=C(/C=C/c1ccc(Cl)c(Cl)c1)NCCCCCN1CCC(c2c[nH]c3ccccc23)C(O)C1 (centres unmarked) [TCMDC-139694] | – | -6.926%
O=C(/C=C/C=C/c1ccc(Cl)c(Cl)c1)NCCCCCN1CCCC2CCCCC21 (centres unmarked) [TCMDC-139469] | 92.39% | –
COc1ccc(CCCN2C(=O)C(c3ccccc3)(c3ccccc3)N=C2N)cc1 [TCMDC-136503] | -39.16% | –
CCCNC(=O)CN1CN(c2ccccc2)C2(CCN(C(=O)c3ccc(C(C)(C)C)cc3)CC2)C1=O [TCMDC-125173] | -65.45% | –
CCOc1ccc(C(=O)Nc2cc(Br)c3c(c2)CNCC3)cc1Br [TCMDC-139729] | 61.1% | –
CC(Oc1ccc(NC(=O)c2cccs2)cc1)C(=O)c1ccc(Cl)cc1 (centres unmarked) [TCMDC-125438] | 17.92% | –
Cc1cccc2nc(-c3ccc(-c4ccc(NC(=O)c5cncn5C)cc4)s3)[nH]c12 [TCMDC-137067] | 9.475% | –
CC(C)C(=O)NC(c1cccs1)c1cc(Cl)c2cccnc2c1O (centres unmarked) [TCMDC-123636] | 43.04% | –
CC(=O)Nc1nc(C(=O)Nc2ccc(-c3cccc(-c4nc5c(C)cccc5[nH]4)c3)cc2)cs1 [TCMDC-137131] | -2.039% | –
CS(=O)(=O)c1ccccc1CNC(=O)c1ccc(-c2cccc(-c3nc4cc(C(F)(F)F)ccc4[nH]3)c2)cc1 [TCMDC-132504] | -46.91% | –
Clc1ccc(-c2cc3c(NCc4ccncc4)nccc3s2)cc1 [TCMDC-135202] | 11.9% | –
O=C(Nc1ccc2ccccc2n1)c1ccccc1-c1ccccc1 [TCMDC-125339] | -5.994% | –
CCc1c(CCNCCCCCCNCCc2ccc(OC)c(OC)c2C)ccc(OC)c1OC [TCMDC-132051] | 107.2% | –
CCn1c(Sc2ccc([N+](=O)[O-])c(C#N)c2)nnc1-c1cccc(Cl)c1 [TCMDC-135234] | 107.6% | –
